Several values for one entry are separate records, joined by “and”; a condition that tells them apart may be missing. Equal entries are not always repeated. Records with an inconclusive call do not appear. Some compounds were tested as several samples or in several runs, with calls that do not always agree. Activity calls are given as the source filed them. Unless noted, calls come from the whole dose curve; as a rule, active = well fitted curve in the direction sought with a large enough effect; inconclusive = small, poorly fitted or top-dose-only effect, or another doubt; inactive = no such curve, though single readings can be large; an effect the other way counts as inactive or inconclusive.
Tests used:
[1] = Identifying Small Molecule Inhibitors of Pancreatic Cancer Stem Cells (A2780, Spheroid) (AID 1259357); conditions: Potency: A2780 spheroid viability;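 note: compound exposure lasted 48 h before the ATP luminescence read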; note: potency is the fitted concentration of half-maximal effect
Summary of the method: (§1)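 Spheroids grown 14 days in stem cell media on hydrogel-coated nonadherent plates; 2D lines seeded directly. Compounds added after 4 h attachment, 48 h at 37C, 5% CO2; CellTiter-Glo luminescence normalized to DMSO (no inhibition) and no-cell wells (full inhibition).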

[2] = Identifying Small Molecule Inhibitors of Pancreatic Cancer Stem Cells (SN12C, Adherent) (AID 1259358);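 note: cell survival measured after 48 h of compound exposure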; note: potency is the fitted concentration of half-maximal effect
Summary of the method: (§2)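 Cytotoxicity read by CellTiter-Glo luminescence after 48 h compound exposure at 37C; percent activity scaled between DMSO-treated cells and cell-free wells. Spheroid formats used cells pre-formed 14 days in stem cell media on hydrogel.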

[3] = Identifying Small Molecule Inhibitors of Pancreatic Cancer Stem Cells (SN12C, Spheroid) (AID 1259360); conditions: Potency: SN12C spheroid viability; note: potency is the fitted concentration of half-maximal effect
Summary of the method: as §1

[4] = P-glycoprotein substrates identified in KB-3-1 adenocarcinoma cell line, qHTS therapeutic library screen (AID 1346986); note: nearly all actives have a fitted effect of over 60% in size
Summary of the method: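 Dose-response cytotoxicity, KB-3-1 vs P-gp-high KB-8-5-11, no colchicine in assay medium. Read: CellTiter-Glo at 72 h.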

[5] = P-glycoprotein substrates identified in KB-8-5-11 adenocarcinoma cell line, qHTS therapeutic library screen (AID 1346987); note: nearly all actives have a fitted effect of over 65% in size; note: potency is the fitted concentration of half-maximal effect
Summary of the method: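 Human cervical adenocarcinoma KB-8-5-11 cells, selected in colchicine to over-express P-gp and assayed without it, were exposed for 72 h to titrated compounds. An ATP-based luminescent viability signal gave AC50.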

[6] = NS1 protein of Zika virus - qHTS assay to identify small molecule inhibitors in human HEK 293 cells (AID 1347053); note: nearly all actives have a fitted effect of over 55% in size; note: potency is the fitted concentration of half-maximal effect
Summary of the method: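 Read-out is a two-antibody TR-FRET for ZIKV NS1, normalized between uninfected cells and infected cells. Compound added 1 h before MR766 infection at MOI 0.5; human HEK 293 cells incubated 24 h, 37 C.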

[7] = qHTS of pediatric cancer cell lines to identify multiple opportunities for drug repurposing: Primary screen for TC32 cells (AID 1347089); note: nearly all actives have a fitted effect of over 60% in size; note: potency is the fitted concentration of half-maximal effect
Summary of the method: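 qHTS, TC32, 48 h drug treatment, CellTiter-Glo luminescence as a proxy for metabolically active cells; primary top concentration 46 µM (MIPE 11-pt, NPC 8-pt); confirmatory 11-pt.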

[8] = qHTS of pediatric cancer cell lines to identify multiple opportunities for drug repurposing: Primary screen for DAOY cells (AID 1347090); note: nearly all actives have a fitted effect of over 55% in size; note: potency is the fitted concentration of half-maximal effect
Summary of the method: (§3)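 Cell viability, CellTiter-Glo luminescence; 500-1,000 cells/well, 8- or 11-point titration, 48 h compound exposure at 37 degrees C, 5% CO2. Controls: DMSO neutral, bortezomib 2.3 µM final as positive.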

[9] = qHTS of pediatric cancer cell lines to identify multiple opportunities for drug repurposing: Primary screen for SJ-GBM2 cells (AID 1347091); note: potency is the fitted concentration of half-maximal effect
Summary of the method: as §3

[10] = qHTS of pediatric cancer cell lines to identify multiple opportunities for drug repurposing: Primary screen for A673 cells (AID 1347092); note: nearly all actives have a fitted effect of over 45% in size; note: potency is the fitted concentration of half-maximal effect
Summary of the method: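 Luminescence from CellTiter-Glo, taken after 15 min at room temperature, served as the proxy for metabolically active cells following 48 h treatment. Both potency and efficacy were taken from curves fitted to the titration data.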

[11] = Identifying Small Molecule Inhibitors of Pancreatic Cancer Stem Cells (A278, Adherent) (AID 1259361); note: nearly all actives have a fitted effect of over 35% in size
Summary of the method: as §2

[12] = Identifying Small Molecule Inhibitors of Pancreatic Cancer Stem Cells (Panc1, Adherent) (AID 1259362); conditions: Potency: viability; note: potency is the fitted concentration of half-maximal effect
Summary of the method: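 Viability is scored by CellTiter-Glo luminescence 48 h after dosing, expressed as percent activity against vehicle and no-cell references. Spheroid formats rely on cells cultured 14 days in stem cell media beforehand.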

[13] = target: Atrial natriuretic peptide receptor 2 (Homo sapiens) (UniProt P20594); assay: Natriuretic polypeptide receptor (hNpr2) antagonism - Pilot subtype selectivity assay (AID 1347050; calls by dose curve)
Summary of the method: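 Antagonist mode: compounds (LOPAC1280, seven 1:5 dilutions) added 30 min before 1 nM hNppC stimulation of hNpr2-HEK293 cGMP-sensor cells; luminescence read before and 20 min after agonist at ambient temperature.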

[14] = target: Parathyroid hormone/parathyroid hormone-related peptide receptor (Homo sapiens) (UniProt Q03431); assay: qHTS for PTHR1 Agonists: Optimization Screen against the NCGC LOPAC library (AID 1347079);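 note: GloSensor cAMP luminescence in HEK-293 GP2 cells expressing human PTHR1 with IBMX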
Summary of the method: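 Signal increase flags agonism. GP2 cells, derived from HEK-293, express human PTHR1 and a GloSensor cAMP construct.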

[15] = Identifying Small Molecule Inhibitors of Pancreatic Cancer Stem Cells (Panc1, Spheroid) (AID 1259359);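 note: potency is the fitted concentration of half-maximal effect; compound exposure lasted 48 h before reading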
Summary of the method: as §1

[16] = Natriuretic polypeptide receptor (hNpr1) antagonism - Pilot counterscreen GloSensor control cell line (AID 1347045; calls by dose curve; note: series mostly up to about 38 µM)
Summary of the method: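 The SNP-driven cGMP luminescence signal (50 uM, 20 min, room temperature) was measured in GloSensor HEK293 control cells. Compounds were tested as a LOPAC titration series and preincubated for 30-50 min.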

[17] = target: Atrial natriuretic peptide receptor 1 (Homo sapiens) (UniProt P16066); assay: Natriuretic polypeptide receptor (hNpr1) antagonism - Pilot screen (AID 1347049; calls by dose curve;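 note: HEK293 cells with hNpr1 and GloSensor cGMP luciferase stimulated by 0.1 nM hNppA; agonist-evoked cGMP luminescence read 20 min after hNppA addition; series mostly up to about 58 µM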)
Summary of the method: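 Receptor antagonism read as cGMP-dependent luminescence in hNpr1/pGS-40F HEK293 cells: pre-read after 30 min compound exposure, post-read 20 min after hNppA agonist at 0.1 nM final, all at room temperature, protected from light; A-71915 titration as control.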

[18] = target: T1, Tyrosine-protein phosphatase non-receptor type substrate 1 (Homo sapiens) + Leukocyte surface antigen CD47 (Homo sapiens) (UniProt P78324+Q08722); assay: CD47-SIRPalpha protein protein interaction - LANCE assay qHTS validation (AID 1347057; active = well fitted curve in the direction sought with a large enough effect in the signal ratio, with a control signal flat, not every such curve was filed as active; the % refers to the signal ratio; note: series mostly up to about 38 µM)
Summary of the method: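 Inhibition of soluble CD47/SIRPalpha ectodomain association by titrated compounds, measured as 665/615 nm time-resolved FRET ratio after sequential 30 min room-temperature incubations.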

[19] = target: T1, Tyrosine-protein phosphatase non-receptor type substrate 1 (Homo sapiens) + Leukocyte surface antigen CD47 (Homo sapiens); assay: CD47-SIRPalpha protein protein interaction - HTRF assay qHTS validation (AID 1347058; active = well fitted curve in the direction sought with a large enough effect in the signal ratio, not every such curve was filed as active; the % refers to the signal ratio; note: series mostly up to about 38 µM)
Summary of the method: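 Soluble extracellular domains (6His-CD47, Avi-tag-biotinylated SIRPalpha) in PBS pH 7.4 with 0.05% IGEPAL CA-630. Compounds were preincubated 30 min at RT with CD47 and anti-His-Eu, then SIRPalpha and SAV-XL665 were added. TR-FRET 665/615 ratio.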

[20] = target: T1, Tyrosine-protein phosphatase non-receptor type substrate 1 (Homo sapiens) + Leukocyte surface antigen CD47 (Homo sapiens); assay: CD47-SIRPalpha protein protein interaction - Alpha assay qHTS validation (AID 1347059);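 note: bead proximity luminescence from CD47 binding SIRPalpha after compound preincubation with SIRPalpha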
Summary of the method: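 AlphaScreen signal between CD47-His (12.5 nM) and biotin-SIRPalpha (25 nM) soluble extracellular domains, bead-captured via Ni-NTA and streptavidin. Compounds, in 7-point titrations, met SIRPalpha 30 min before CD47; PBS pH 7.4 with 0.05% IGEPAL.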

T1 sequence (P78324 whole entry, looked up, the tested form may be a part): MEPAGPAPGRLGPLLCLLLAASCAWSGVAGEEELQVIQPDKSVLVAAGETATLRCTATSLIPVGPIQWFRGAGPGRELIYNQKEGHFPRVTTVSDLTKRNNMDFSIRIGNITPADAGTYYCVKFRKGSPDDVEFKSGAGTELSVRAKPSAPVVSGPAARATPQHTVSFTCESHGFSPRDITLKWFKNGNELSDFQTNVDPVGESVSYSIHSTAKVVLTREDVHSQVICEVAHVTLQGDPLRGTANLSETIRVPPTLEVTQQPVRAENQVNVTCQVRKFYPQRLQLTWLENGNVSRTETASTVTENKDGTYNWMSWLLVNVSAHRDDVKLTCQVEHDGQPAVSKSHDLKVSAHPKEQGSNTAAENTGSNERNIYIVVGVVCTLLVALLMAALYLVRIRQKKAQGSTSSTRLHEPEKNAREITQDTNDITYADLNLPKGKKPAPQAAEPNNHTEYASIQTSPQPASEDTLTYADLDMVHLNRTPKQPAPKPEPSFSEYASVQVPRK
T1 sequence (Q08722 whole entry, looked up, the tested form may be a part): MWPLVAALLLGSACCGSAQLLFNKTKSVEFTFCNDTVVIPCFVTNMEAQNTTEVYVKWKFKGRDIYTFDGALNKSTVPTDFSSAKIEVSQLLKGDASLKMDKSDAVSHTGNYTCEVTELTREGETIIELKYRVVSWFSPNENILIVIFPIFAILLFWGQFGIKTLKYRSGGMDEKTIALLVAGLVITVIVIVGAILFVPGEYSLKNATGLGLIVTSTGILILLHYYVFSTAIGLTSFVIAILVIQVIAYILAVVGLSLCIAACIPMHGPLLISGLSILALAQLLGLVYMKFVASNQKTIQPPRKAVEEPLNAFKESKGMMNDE
Chain of Atrial natriuretic peptide receptor 2 (Homo sapiens) (P20594 whole entry, looked up): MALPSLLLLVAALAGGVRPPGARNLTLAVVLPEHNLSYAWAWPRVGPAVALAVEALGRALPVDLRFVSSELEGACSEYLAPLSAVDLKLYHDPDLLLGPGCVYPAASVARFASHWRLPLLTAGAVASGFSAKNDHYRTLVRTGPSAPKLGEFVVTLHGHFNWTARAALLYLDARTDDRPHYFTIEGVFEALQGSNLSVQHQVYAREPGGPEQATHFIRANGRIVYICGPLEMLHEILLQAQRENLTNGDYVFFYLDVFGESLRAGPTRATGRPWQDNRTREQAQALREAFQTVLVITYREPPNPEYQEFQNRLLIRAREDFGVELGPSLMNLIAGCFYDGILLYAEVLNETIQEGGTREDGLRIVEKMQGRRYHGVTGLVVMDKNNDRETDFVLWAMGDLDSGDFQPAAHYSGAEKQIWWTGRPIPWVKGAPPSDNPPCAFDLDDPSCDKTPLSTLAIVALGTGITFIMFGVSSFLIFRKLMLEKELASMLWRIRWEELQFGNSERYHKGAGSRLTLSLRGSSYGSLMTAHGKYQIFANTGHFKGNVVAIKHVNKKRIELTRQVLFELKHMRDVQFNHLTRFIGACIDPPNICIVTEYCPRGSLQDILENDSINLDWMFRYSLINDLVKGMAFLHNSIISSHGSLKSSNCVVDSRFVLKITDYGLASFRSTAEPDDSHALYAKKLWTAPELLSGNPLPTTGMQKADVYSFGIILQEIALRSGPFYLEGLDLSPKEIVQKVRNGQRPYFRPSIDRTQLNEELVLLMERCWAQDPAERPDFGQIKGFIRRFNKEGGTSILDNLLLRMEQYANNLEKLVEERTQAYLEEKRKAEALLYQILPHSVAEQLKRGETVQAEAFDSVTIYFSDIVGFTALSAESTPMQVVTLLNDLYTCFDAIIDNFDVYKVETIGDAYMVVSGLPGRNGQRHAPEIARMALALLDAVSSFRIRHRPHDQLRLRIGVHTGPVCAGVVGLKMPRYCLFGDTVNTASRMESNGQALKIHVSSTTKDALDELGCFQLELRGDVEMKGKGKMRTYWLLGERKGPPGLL
Chain of Parathyroid hormone/parathyroid hormone-related peptide receptor (Homo sapiens) (Q03431 whole entry, looked up): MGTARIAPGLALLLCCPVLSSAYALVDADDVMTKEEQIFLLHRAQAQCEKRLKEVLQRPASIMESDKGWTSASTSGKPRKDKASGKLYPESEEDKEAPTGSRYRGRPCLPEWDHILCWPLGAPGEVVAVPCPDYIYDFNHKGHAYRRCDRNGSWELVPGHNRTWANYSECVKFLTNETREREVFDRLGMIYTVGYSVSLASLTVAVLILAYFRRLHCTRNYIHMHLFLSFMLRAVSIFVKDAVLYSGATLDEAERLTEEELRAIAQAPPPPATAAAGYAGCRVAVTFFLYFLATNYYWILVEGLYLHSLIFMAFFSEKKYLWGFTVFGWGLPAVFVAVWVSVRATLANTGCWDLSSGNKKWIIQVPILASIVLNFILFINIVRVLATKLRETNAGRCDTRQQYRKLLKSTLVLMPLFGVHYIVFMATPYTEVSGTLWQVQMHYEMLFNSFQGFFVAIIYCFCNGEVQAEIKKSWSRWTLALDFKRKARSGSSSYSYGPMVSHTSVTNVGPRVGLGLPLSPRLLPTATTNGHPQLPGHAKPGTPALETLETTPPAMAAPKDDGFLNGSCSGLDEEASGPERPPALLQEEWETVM
Chain of Atrial natriuretic peptide receptor 1 (Homo sapiens) (P16066 whole entry, looked up): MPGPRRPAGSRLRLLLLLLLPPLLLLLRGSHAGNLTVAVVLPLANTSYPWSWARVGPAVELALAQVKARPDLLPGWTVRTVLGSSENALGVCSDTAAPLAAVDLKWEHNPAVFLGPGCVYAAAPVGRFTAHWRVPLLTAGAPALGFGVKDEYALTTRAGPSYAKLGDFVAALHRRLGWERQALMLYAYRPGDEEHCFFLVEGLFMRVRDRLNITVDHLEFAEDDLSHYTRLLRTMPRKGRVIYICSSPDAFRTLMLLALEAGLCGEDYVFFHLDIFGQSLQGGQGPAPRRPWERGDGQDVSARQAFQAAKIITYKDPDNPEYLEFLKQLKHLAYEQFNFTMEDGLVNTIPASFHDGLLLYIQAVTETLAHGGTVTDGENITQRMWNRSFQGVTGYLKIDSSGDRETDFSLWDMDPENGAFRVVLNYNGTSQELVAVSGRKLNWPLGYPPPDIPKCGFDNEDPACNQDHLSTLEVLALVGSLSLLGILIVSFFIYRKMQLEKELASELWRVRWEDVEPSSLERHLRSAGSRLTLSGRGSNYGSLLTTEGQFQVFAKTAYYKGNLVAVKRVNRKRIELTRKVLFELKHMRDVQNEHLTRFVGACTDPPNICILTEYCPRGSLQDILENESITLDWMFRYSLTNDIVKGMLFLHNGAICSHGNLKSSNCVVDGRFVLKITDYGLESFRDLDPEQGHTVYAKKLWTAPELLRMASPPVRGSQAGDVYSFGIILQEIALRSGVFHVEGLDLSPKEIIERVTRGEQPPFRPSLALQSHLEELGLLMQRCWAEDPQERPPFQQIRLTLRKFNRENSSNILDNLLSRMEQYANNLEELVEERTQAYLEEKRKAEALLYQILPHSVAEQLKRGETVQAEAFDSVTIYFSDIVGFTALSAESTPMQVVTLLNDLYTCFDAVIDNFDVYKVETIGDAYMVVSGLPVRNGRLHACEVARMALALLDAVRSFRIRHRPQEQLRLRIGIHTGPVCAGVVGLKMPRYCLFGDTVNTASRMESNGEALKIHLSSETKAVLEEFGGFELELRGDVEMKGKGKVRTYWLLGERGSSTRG

Cc1cc(SCc2sc(-c3ccc(C(F)(F)F)cc3)nc2C)ccc1OCC(=O)O
inactive: Potency [1] | Potency [2] | Potency [3] | Potency [4] | Potency [5] | Potency [6] | Potency [7] | Potency [8]

COc1ccc(-c2ccc3c(N4CCOC[C@H]4C)nc(N4CCOC[C@H]4C)nc3n2)cc1CO
active: Potency [1] 0.0187 µM | Potency [2] 0.0148 µM | Potency [5] 0.0132 µM | Potency [9] 0.0083 µM | Potency [10] 0.0235 µM

COc1cc(F)c(F)c(Nc2ccc(I)cc2F)c1NS(=O)(=O)C1(C[C@H](O)CO)CC1
active: Potency [2] 20.9 µM | IC50 (viability decrease) [11] 20.9 µM
inactive: Potency [1] | Potency [3] | Potency [4] | Potency [5] | Potency [6] | Potency [7]

COCCNCCCn1c(C(=O)CF)c(-c2ccc(C)cc2)c2c(N)ncnc21
inactive: Potency [1] | Potency [2] | Potency [5] | Potency [6] | Potency [7]
active: IC50 (viability decrease) [11] 18.7 µM

O=C(Nc1cccnc1)N1CCC(Cc2cccc(Oc3ccc(C(F)(F)F)cn3)c2)CC1
active: Potency [1] 18.7 µM | Potency [8] 14.8 µM | Potency [9] 18.7 µM
inactive: Potency [2] | Potency [3] | Potency [7]

CCC(C)n1ncn(-c2ccc(N3CCN(c4ccc(OC[C@H]5CO[C@](Cn6cncn6)(c6ccc(Cl)cc6Cl)O5)cc4)CC3)cc2)c1=O (stereo partly specified)
active: Potency [1] 4.69 µM | IC50 (viability decrease) [11] 5.9 µM | Potency [9] 1.66 µM
inactive: Potency [2] | Potency [12] | Potency [5] | Potency [6] | Potency [7] | Potency [8] | Potency [10]

Nc1nc2[nH]cc(CCc3ccc(C(=O)N[C@@H](CCC(=O)O)C(=O)O)cc3)c2c(=O)[nH]1
active: Potency [2] 0.662 µM | Potency [7] 4.66 µM
inactive: Potency [1] | Potency [3] | Potency [6] | Potency [8]

C[C@]12CCC(=O)C=C1CC[C@@H]1[C@@H]2[C@@H](O)C[C@@]2(C)[C@H]1CC[C@]2(O)C(=O)CO
inactive: Potency [1] | Potency [3] | Potency [12] | Potency [13] | Potency [6] | outcome [14] | Potency [7] | Potency [8] | Potency [9] | Potency [10]

CCOc1ccc(Cc2cc([C@@H]3O[C@H](CO)[C@@H](O)[C@H](O)[C@@H]3O)ccc2Cl)cc1
active: Potency [10] 23.5 µM
inactive: Potency [1] | Potency [3] | Potency [5] | Potency [6] | Potency [7]

Cc1cc2c(F)c(Oc3ncnn4cc(OC[C@@H](C)O)c(C)c34)ccc2[nH]1
inactive: Potency [1] | Potency [3] | Potency [12]
active: Potency [6] 0.935 µM | Potency [9] 10.5 µM

CC(C)(C)OC(=O)CN(Cc1ccc(Cl)cc1)Cc1ccc([N+](=O)[O-])s1
active: Potency [2] 4.69 µM | Potency [15] 7.43 µM
inactive: Potency [3] | Potency [6] | Potency [7] | Potency [8] | Potency [9] | Potency [10]

COc1ccc2c3n(c(=NC(=O)c4cccnc4)nc2c1OC)CCN3
active: Potency [1] 3.32 µM | Potency [2] 3.72 µM | Potency [3] 5.9 µM | Potency [12] 2.35 µM | Potency [5] 0.651 µM | Potency [8] 1.87 µM | Potency [9] 18.7 µM
inactive: Potency [6]

Cc1oncc1C(=O)Nc1ccc(C(F)(F)F)cc1
inactive: Potency [1] | outcome [16] | outcome [17] | Potency [13] | outcome [18] | outcome [19] | outcome [20] | outcome [14] | Potency [9]
active: IC50 (viability decrease) [11] 11.8 µM
inactive and 11.8 µM (active): Potency [6]

CN[C@@H](C)C(=O)N[C@H]1CCCC[C@H]2CC[C@@H](C(=O)N[C@@H](c3ccccc3)c3cn(CCCCc4ccc(CCCCn5cc([C@@H](NC(=O)[C@@H]6CC[C@@H]7CCCC[C@H](NC(=O)[C@H](C)NC)C(=O)N76)c6ccccc6)nn5)cc4)nn3)N2C1=O
inactive: Potency [1] | Potency [2] | Potency [3] | Potency [5] | Potency [6] | Potency [7] | Potency [9]

O=C(C=Cc1ccc(/C=C/C(=O)Nc2ccc(C3=NCCN3)cc2)cc1)Nc1ccc(C2=NCCN2)cc1
inactive: Potency [1] | Potency [2] | Potency [3] | IC50 (viability decrease) [11] | Potency [4] | Potency [5] | Potency [6] | Potency [7] | Potency [8] | Potency [9] | Potency [10]

N#Cc1ccc(C(c2ccc(C#N)cc2)n2cncn2)cc1
inactive: Potency [1] | Potency [2] | Potency [3] | IC50 (viability decrease) [11] | Potency [5] | Potency [6] | Potency [9]

C[C@@H]1C[C@H]2[C@@H]3CCC4=CC(=O)C=C[C@]4(C)C3(F)[C@@H](O)C[C@]2(C)[C@@]1(O)C(=O)CO (stereo partly specified)
active: IC50 (viability decrease) [11] 23.5 µM
inactive: Potency [1] | Potency [2] | Potency [3]

CCCc1nc2c(C)cc(-c3nc4ccccc4n3C)cc2n1Cc1ccc(-c2ccccc2C(=O)O)cc1
inactive: Potency [1] | Potency [2] | Potency [3] | IC50 (viability decrease) [11] | Potency [12] | Potency [5] | Potency [6] | Potency [7] | Potency [8] | Potency [9] | Potency [10]

COc1ccc(-c2ccc3c(N4CCOCC4)nc(N4C[C@@H](C)O[C@@H](C)C4)nc3n2)cc1CO
active: Potency [2] 0.235 µM | Potency [15] 1.05 µM | Potency [3] 0.372 µM | Potency [5] 0.296 µM | Potency [9] 0.296 µM | Potency [10] 11.8 µM

CN(C)c1ccc(Nc2nc(N)n(C(=O)c3c(F)cccc3F)n2)cc1
active: Potency [1] 18.7 µM | IC50 (viability decrease) [11] 16.6 µM | Potency [9] 16.6 µM
inactive: Potency [6]

COc1ccc(-c2c(-c3ccc(O)cc3O)n[nH]c2C)cc1
active: IC50 (viability decrease) [11] 26.4 µM
inactive: Potency [1] | Potency [2] | Potency [3] | Potency [7]

CS(=O)(=O)Oc1ccc2c(NC(N)=O)c(C(=O)c3ccc(Cl)cc3Cl)oc2c1
active: Potency [1] 11.8 µM | Potency [8] 14.8 µM | Potency [9] 3.32 µM | Potency [10] 2.35 µM
inactive: Potency [2] | Potency [3] | Potency [5] | Potency [6] | Potency [7]

From PubChem BioAssay (NCATS)
